FMDV antiviral: foot and mouth disease virus antiviral activity. FMDV antiviral cell-based qHTS. Potency, µM (series often up to 57.9 µM), inactives show top-dose activity change, negative = inhibition, hits mostly inhibitors. hit rate 1.2% among 410,000. AID 1159524; calls by dose curve; tested in HEK293T cells; also: read-out not given here; potency is read from the fitted curve at half-maximal effect; nearly all actives have a fitted effect of over 45% in size
VACV mCherry inh: vaccinia inhibition (mCherry reporter); Potency, µM (highest dose often 36.5 µM), for inactives: at the top dose activity change, negative = inhibition, hits mostly inhibitors; Vaccinia virus mCherry reporter infection, fluorescence; hit rate 0.63% among 310,000; AID 720579; calls by dose curve; tested in A549 cells; also: potency is read from the fitted curve at half-maximal effect; nearly all actives have a fitted effect of over 35% in size
Vaccinia Venus: vaccinia inhibition (Venus reporter); Vaccinia virus Venus reporter expression, fluorescence; Potency, µM (series often up to 36.5 µM), inactives show at the top dose activity change, negative = inhibition, actives largely listed as inhibitors; hit rate 0.46% among 330,000; AID 720580; calls by dose curve; tested in A549 cells; also: potency is read from the fitted curve at half-maximal effect; nearly all actives have a fitted effect of over 30% in size
HCV inh: blocks hepatitis C virus. Huh7.5.1 HCVcc-Cre infection, luciferase reporter, 44 h. Potency, µM (series often up to 41.8 µM), for the others: at the highest dose activity change, negative = inhibition, most hits filed as inhibitors. hit rate 3.4% among 340,000. AID 651820; active = well fitted inhibition curve with a large enough effect; inconclusive = small, poorly fitted or top-dose-only effect, or another doubt; inactive = no such curve, though single readings can be large or run the other way; also: potency is read from the fitted curve at half-maximal effect
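Antiviral activity was scored by luciferase reporter output from cells infected with HCVcc-Cre (~0.5 moi) in presence of compound, 44 h infection period, cells seeded 1,000/well 4 h prior.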
HCMV inh: human cytomegalovirus inhibition. HFF cells, HCMV-luciferase reporter, 72 h; active compounds read low. activity change, negative = inhibition, % at 57.5 µM. hit rate 4.5% among 410,000; in the data active = activity change below about -60%; inconclusive = no clear call, values can overlap the other calls; inactive = above about -39%
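Compounds were evaluated in HFFs infected with an HCMV luciferase reporter virus (MOI 1 PFU/cell). Luciferase in lysates collected 72 h post infection served as the replication measure.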
* hit, by the source's call; i = inactive; ? = inconclusive; nt = no result shown. Shown are actives, neighbours in structure and some others; about 7.3% of the full set was active somewhere. % is scaled to controls: 0 for no effect and ±100 for the full control effect.

SMILES	FMDV antiviral	VACV mCherry inh	Vaccinia Venus	HCV inh	HCMV inh
COc1cc(OC)c(NC(=O)c2ccc(F)cc2)cc1Cl	12%	-9%	-18%	-28%	-39
C[C@@H]1CN([C@@H](C)CO)C(=O)CCCn2nncc2CO[C@@H]1CN(C)C(=O)Nc1ccc2c(c1)OCO2	-1%	i	-12%	nt	12
COc1ccc(-c2nc(C#N)c(N3CCc4ccccc4C3)o2)cc1OC	0%	nt	nt	11µM*	-9
CCc1nn(CC(=O)NCCCN(CC)Cc2ccccc2)c(=O)c2cc3sccc3n12	nt	-23%	-18%	-10%	-30
O=C(NS(=O)(=O)Nc1ccc(Br)cn1)c1c[nH]c2ccccc12	-10%	nt	nt	13%	2
CC(NNC(=S)N1CCN(c2ccccn2)CC1)c1nccc2ccccc12 (configuration not stated)	0%	?	?	?	-98*
CCn1c(C)cs/c1=N\S(=O)(=O)c1ccccc1	30%	i	-7%	18%	-12
OC(c1cccnc1)c1nc(-c2ccc3c(c2)OCO3)cs1 (configuration not stated)	28%	22%	1%	nt	-11
NC(=S)n1[nH]c(-c2ccc([N+](=O)[O-])cc2)c(N=Nc2cccc([N+](=O)[O-])c2)c1=O	?	-23%	-8%	10µM*	-72*
O=[N+]([O-])c1ccc(SN2CCCCC2)c([N+](=O)[O-])c1	nt	nt	nt	nt	12
COc1ccc(NC(=O)Cn2nc(C)c3c(C)n(-c4ccccc4)nc3c2=O)cc1OC	-15%	-10%	-4%	nt	-7
O=C1/C(=C/c2ccncc2)SC(=S)N1Nc1ccccc1	20µM*	0%	65%	10%	100
CCOc1ccc(N=Nc2ccc(O)c3ncccc23)cc1	14%	?	-15%	7.9µM*	-87*
CCOc1ccc(CCNC(=O)c2ccc3ccccc3n2)cc1OCC	5%	nt	nt	11µM*	92
COc1ccc(Oc2ncc3nc(-c4ccccc4)c(=O)n(Cc4cccs4)c3n2)cc1	-13%	nt	nt	nt	nt
CC1=CC(C)(C)NC(=S)N1c1cccc2ccccc12	-20%	nt	-21%	26%	-100*
CCCC(=O)Nc1nc(-c2ccc3c(c2)CCN3S(C)(=O)=O)cs1	nt	-14%	-24%	13µM*	-35
COCC(C)n1c(SCc2cc(C(=O)OC)c(C)o2)nc2ccccc2c1=O (configuration not stated)	?	-1%	-15%	11µM*	-32
C/C(=N\Nc1ncc(Cl)cc1Cl)c1ccccn1	5.6µM*	?	16%	?	nt
C=CCc1cc(C(=O)N2CCCCC2)ccc1O	-20%	nt	nt	-9%	-71*
Cc1ccc(N(NC(=O)C(O)(c2ccccc2)c2ccccc2)C(=O)CCl)cc1	8.9µM*	?	?	3.2µM*	-99*
Cc1cc(C)n(S(=O)(=O)/C=C/c2ccccc2)n1	-28%	nt	nt	?	-67*
FC(F)(F)c1cccc(N2CCN(Cc3nnc(-c4ccc5c(c4)OCO5)o3)CC2)c1	-20%	-5%	-6%	nt	1
COC(=O)[C@@]1(C#N)CC(=O)N([C@@H](CO)c2ccccc2)[C@H]1c1ccccc1	nt	nt	nt	nt	-6
CN(C)CCOc1ccc(-c2c(-c3ccccc3)sc3ccccc23)cc1	?	?	13µM*	?	-38
COc1ccccc1C(=O)Nc1ccc2c(c1)nc1n2CCN(Cc2ccccc2)C1	?	-13%	-27%	?	-68*
CCc1c(C)sc(NC(=O)c2cc(-c3ccc(OC)c(OC)c3)on2)c1C#N	0%	-17%	-11%	-18%	10
COC(=O)c1c(C)nn(-c2ccc(OC(F)(F)F)cc2)c1-c1snnc1C	35µM*	-12%	-18%	-11%	-20
